Results reported in PubChem BioAssay AID1159580 (chemical genetic matrix, 2015).
About 2,000 (36%) of roughly 5,500 compounds were called active. Inconclusive results (about 18%) are left out. Rule as the data show it: active = normalized growth mostly below about 0.91 (no sharp cut-off); inconclusive = no clear call, values can overlap the other calls; inactive = mostly above about 0.92. Some of the results follow.

Assay: chemical genetic growth profiling, strain panel (AID 1159580);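 also: tested at 20 µM; growth read once vehicle control cultures reached saturation at 30 °C; 1 = growth at the plate median or of vehicle wells; lower values mean less growth of the strain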
Settings: growth OD

Measured: normalized growth

O=C(N[C@@H](CO)[C@H](O)c1ccc([N+](=O)[O-])cc1)C(Cl)Cl
inactive: S. cerevisiae deletion strains, locus YJR075W, strain HOC1, hits give low values 1.02 | S. cerevisiae deletion strains, locus YKL009W, strain mrt4, hits give low values 1.01 | S. cerevisiae deletion strains, locus YKL068W, hits give low values 1 | S. cerevisiae deletion strains, locus YKL085W, strain MDH1 (second series), hits give low values 1 | S. cerevisiae deletion strains, locus YKL085W, strain MDH1, hits give low values 1 | S. cerevisiae deletion strains, locus YKL160W, strain elf1, hits give low values 1.04 | S. cerevisiae deletion strains, locus YKL190W, strain CNB1, hits give low values 1 | S. cerevisiae deletion strains, locus YKR001C, strain vps1, hits give low values 1 | S. cerevisiae deletion strains, locus YKR026C, strain gcn3, hits give low values 1.04 | S. cerevisiae deletion strains, locus YKR091W, strain srl3, hits give low values 0.999 | S. cerevisiae deletion strains, locus YLL001W, strain dnm1, hits give low values 1.01 | S. cerevisiae deletion strains, locus YLL026W, hits give low values 0.998 | S. cerevisiae deletion strains, locus YLL041C, strain sdh2, hits give low values 1.01 | S. cerevisiae deletion strains, locus YLR027C, strain aat2, hits give low values 1.02 | S. cerevisiae deletion strains, locus YLR039C, strain RIC1, hits give low values 1.01 | S. cerevisiae deletion strains, locus YLR058C, strain SHM2, hits give low values 1 | S. cerevisiae deletion strains, locus YLR102C, strain apc9, hits give low values 1.01 | S. cerevisiae deletion strains, locus YLR113W, strain HOG1, hits give low values 0.972 | S. cerevisiae deletion strains, locus YLR221C, strain rsa3, hits give low values 1.02 | S. cerevisiae deletion strains, locus YLR258W, strain gsy2, hits give low values 1.01 | S. cerevisiae deletion strains, locus YLR262C, strain YPT6 (second series), hits give low values 1.01 | S. cerevisiae deletion strains, locus YLR262C, strain YPT6, hits give low values 1.03 | S. cerevisiae deletion strains, locus YLR268W, strain sec22, hits give low values 1.05 | S. cerevisiae deletion strains, locus YLR320W, strain mms22, hits give low values 1 | S. cerevisiae deletion strains, locus YLR330W, strain CHS5, hits give low values 0.999 | S. cerevisiae deletion strains, locus YLR342W, strain FKS1 (second series), hits give low values 1.01 | S. cerevisiae deletion strains, locus YLR342W, strain FKS1, hits give low values 1.01 | S. cerevisiae deletion strains, locus YLR357W, strain rsc2, hits give low values 1.08 | S. cerevisiae deletion strains, locus YLR370C, strain arc18, hits give low values 1.02 | S. cerevisiae deletion strains, locus YLR371W, strain rom2, hits give low values 1.02 | S. cerevisiae deletion strains, locus YLR384C, strain iki3, hits give low values 1.02 | S. cerevisiae deletion strains, locus YLR418C, strain cdc73, hits give low values 1.01 | S. cerevisiae deletion strains, locus YML016C, strain PPZ1, hits give low values 1 | S. cerevisiae deletion strains, locus YML032C, strain rad52, hits give low values 1.03 | S. cerevisiae deletion strains, locus YML120C, strain ndi1, hits give low values 1 | S. cerevisiae deletion strains, locus YML124C, strain tub3, hits give low values 1 | S. cerevisiae deletion strains, locus YMR058W, strain fet3, hits give low values 1.01 | S. cerevisiae deletion strains, locus YMR078C, strain ctf18, hits give low values 1.01 | S. cerevisiae deletion strains, locus YMR125W, strain sto1, hits give low values 1.02 | S. cerevisiae deletion strains, locus YMR129W, hits give low values 1.02 | S. cerevisiae deletion strains, locus YMR205C, strain PFK2, hits give low values 1 | S. cerevisiae deletion strains, locus YMR223W, strain ubp8, hits give low values 0.974 | S. cerevisiae deletion strains, locus YMR231W, strain pep5, hits give low values 1.02 | S. cerevisiae deletion strains, locus YMR263W, strain SAP30, hits give low values 1.02 | S. cerevisiae deletion strains, locus YMR307W, strain GAS1, hits give low values 0.986 | S. cerevisiae deletion strains, locus YNL067W, strain RPL9B, hits give low values 1.03 | S. cerevisiae deletion strains, locus YNL071W, strain lat1, hits give low values 1.02 | S. cerevisiae deletion strains, locus YNL128W, strain TEP1, hits give low values 1.01 | S. cerevisiae deletion strains, locus YNL153C, strain GIM3, hits give low values 1.03 | S. cerevisiae deletion strains, locus YNL183C, strain NPR1, hits give low values 0.921 | S. cerevisiae deletion strains, locus YNL209W, strain ssb2, hits give low values 1.03 | S. cerevisiae deletion strains, locus YNL233W, strain BNI4, hits give low values 1.02 | S. cerevisiae deletion strains, locus YNL248C, strain rpa49, hits give low values 1.04 | S. cerevisiae deletion strains, locus YNL250W, strain rad50, hits give low values 1 | S. cerevisiae deletion strains, locus YNL271C, strain bni1, hits give low values 1.01 | S. cerevisiae deletion strains, locus YNL298W, strain CLA4, hits give low values 1.02 | S. cerevisiae deletion strains, locus YNL307C, strain MCK1, hits give low values 1.01 | S. cerevisiae deletion strains, locus YNL322C, strain KRE1 (second series), hits give low values 1.04 | S. cerevisiae deletion strains, locus YNL322C, strain KRE1, hits give low values 0.999 | S. cerevisiae deletion strains, locus YNR049C, strain mso1, hits give low values 1.01 | S. cerevisiae deletion strains, locus YNR052C, strain pop2, hits give low values 1.01 | S. cerevisiae deletion strains, locus YOL006C, strain TOP1, hits give low values 1.1 | S. cerevisiae deletion strains, locus YOL012C, strain htz1 1.24 | S. cerevisiae deletion strains, locus YOL147C, strain pex11, hits give low values 1.03 | S. cerevisiae deletion strains, locus YOR001W, strain rrp6, hits give low values 1.02 | S. cerevisiae deletion strains, locus YOR061W, strain CKA2, hits give low values 1.01 | S. cerevisiae deletion strains, locus YOR069W, strain VPS5, hits give low values 1 | S. cerevisiae deletion strains, locus YOR070C, strain gyp1, hits give low values 1 | S. cerevisiae deletion strains, locus YOR080W, strain dia2, hits give low values 1.02 | S. cerevisiae deletion strains, locus YOR083W, strain WHI5, hits give low values 0.984 | S. cerevisiae deletion strains, locus YOR106W, strain vam3, hits give low values 1.02 | S. cerevisiae deletion strains, locus YOR136W, strain idh2, hits give low values 0.998 | S. cerevisiae deletion strains, locus YOR144C, strain elg1, hits give low values 1.01 | S. cerevisiae deletion strains, locus YOR184W, strain ser1, hits give low values 1 | S. cerevisiae deletion strains, locus YOR231W, strain MKK1, hits give low values 0.956 | S. cerevisiae deletion strains, locus YOR265W, strain rbl2, hits give low values 1.02 | S. cerevisiae deletion strains, locus YOR270C, strain vph1, hits give low values 1.07 | S. cerevisiae deletion strains, locus YOR290C, strain snf2, hits give low values 1.02 | S. cerevisiae deletion strains, locus YOR316C, strain cot1, hits give low values 1.01 | S. cerevisiae deletion strains, locus YPL051W, strain arl3, hits give low values 1.02 | S. cerevisiae deletion strains, locus YPL055C, strain LGE1, hits give low values 0.986 | S. cerevisiae deletion strains, locus YPL078C, strain atp4, hits give low values 1.03 | S. cerevisiae deletion strains, locus YPL106C, strain sse1, hits give low values 1.01 | S. cerevisiae deletion strains, locus YPL240C, strain hsp82, hits give low values 1.01 | S. cerevisiae deletion strains, locus YPL241C, strain CIN2, hits give low values 1 | S. cerevisiae deletion strains, locus YPL256C, strain CLN2, hits give low values 0.955 | S. cerevisiae deletion strains, locus YPR119W, strain clb2, hits give low values 1 | S. cerevisiae deletion strains, locus YPR141C, strain kar3, hits give low values 0.995 | S. cerevisiae deletion strains, locus YPR163C, strain tif3, hits give low values 1.02 | S. cerevisiae deletion strains, locus YPR167C, strain met16, hits give low values 0.999 | S. cerevisiae deletion strains, strain wtn01, hits give low values 1.04 | S. cerevisiae strains, strain wild type, hits give low values 1
